Screening results deposited in PubChem BioAssay by National Center for Advancing Translational Sciences (NCATS).
Compounds with a hit are over-represented: about 5.1% of the library has one in this group of screens.
Hsp90 Hop PPI = changes Hsp90-Hop TPR2A binding signal, up or down; AlphaScreen TPR2A-His6 binding biotin-Hsp90 C-terminal peptide; AID 595; 71,000 compounds, 0.44% hits; Potency, µM (series often up to 57 µM), for inactives: top-dose activity change, negative = inhibition; active means well fitted curve in either direction with a large enough effect; inconclusive means small, poorly fitted or top-dose-only effect, or another doubt; further: on the % scale 0 is the no-effect control and ±100 the full control effect
Tau fil binding = tau filament binding; P10636; recombinant tau filaments, thioflavin S fluorescence, 15 h; filaments grown with octadecylsulfate alongside compound; Potency, µM (top dose mostly 57.1 µM), for the others: top-dose activity change, negative = inhibition; 71,000 compounds, 2% hits; AID 596;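 further: on the % scale 0 is the no-effect control and ±100 the full control effect; actives lower thioflavin S fluorescence by blocking filaments or displacing dye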
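His-tagged recombinant human tau (exons 2, 3, 10; 1 uM final) fibrillized with 30 uM sodium octadecylsulfate, 15 h at 37 C, in pH 7.4 HEPES buffer with 10 uM thioflavine S and 5 mM DTT. Reduced ThS fluorescence (450/510 nm) marks activity.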
Pol III holo inh = inhibitors of bacterial DNA polymerase III holoenzyme | reconstituted DNA polymerase III holoenzyme replication, biochemical | Potency, µM (doses to about 57.1 µM), for the others: top-dose activity change, negative = inhibition | 71,000 compounds, 0.25% hits | AID 603; further: on the % scale 0 is the no-effect control and ±100 the full control effect
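Reconstituted *E. coli* holoenzyme (0.35 nM Pol III, 1 nM beta, 154 nM SSB, 2 nM primase) was preincubated with compound for 15 min at RT. Synthesis on 1.4 nM ssM13Gori ran 35 min, then was stopped with PicoGreen/EDTA and read as dsDNA fluorescence.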
HEK293 cAMP cs = counter-screen for TSHR agonists: cAMP increase in parental HEK293 | Potency, µM (series often up to 57.1 µM), inactives show top-dose activation, hits mostly activators | 73,000 compounds, 2.5% hits | parental HEK293 CNG cAMP sensor, membrane potential fluorescence | AID 938; further: % of control where 0% means no effect; nearly all actives have a fitted effect of over 55% in size
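Counterscreen for endogenous-receptor signalling: CNG-channel HEK 293 cells report cAMP rise by membrane depolarization. After 60 min dye equilibration with 100 uM RO 20-1724, compounds incubated 30 min before bottom-read fluorescence at 590 nm.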
TSHR agonist = activates the human thyroid stimulating hormone receptor | P16473 | HEK293-CNG-TSHR cells (CNG channel as cAMP sensor), membrane potential dye, cAMP | 73,000 compounds, 0.48% hits | Potency, µM (highest dose often 57.1 µM), for the others: at the top dose activation, actives largely listed as activators | AID 926; active means well fitted activation curve with a large enough effect in the main read-out, with a control signal flat, not every such curve was filed as active; inconclusive means small, poorly fitted or top-dose-only effect, or a change in a side signal; inactive means no such curve, though single readings can be large or run the other way; % of control where 0% means no effect;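 further: the control signal comes from parental cells without the receptor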
Target sequence (P16473 whole entry, looked up): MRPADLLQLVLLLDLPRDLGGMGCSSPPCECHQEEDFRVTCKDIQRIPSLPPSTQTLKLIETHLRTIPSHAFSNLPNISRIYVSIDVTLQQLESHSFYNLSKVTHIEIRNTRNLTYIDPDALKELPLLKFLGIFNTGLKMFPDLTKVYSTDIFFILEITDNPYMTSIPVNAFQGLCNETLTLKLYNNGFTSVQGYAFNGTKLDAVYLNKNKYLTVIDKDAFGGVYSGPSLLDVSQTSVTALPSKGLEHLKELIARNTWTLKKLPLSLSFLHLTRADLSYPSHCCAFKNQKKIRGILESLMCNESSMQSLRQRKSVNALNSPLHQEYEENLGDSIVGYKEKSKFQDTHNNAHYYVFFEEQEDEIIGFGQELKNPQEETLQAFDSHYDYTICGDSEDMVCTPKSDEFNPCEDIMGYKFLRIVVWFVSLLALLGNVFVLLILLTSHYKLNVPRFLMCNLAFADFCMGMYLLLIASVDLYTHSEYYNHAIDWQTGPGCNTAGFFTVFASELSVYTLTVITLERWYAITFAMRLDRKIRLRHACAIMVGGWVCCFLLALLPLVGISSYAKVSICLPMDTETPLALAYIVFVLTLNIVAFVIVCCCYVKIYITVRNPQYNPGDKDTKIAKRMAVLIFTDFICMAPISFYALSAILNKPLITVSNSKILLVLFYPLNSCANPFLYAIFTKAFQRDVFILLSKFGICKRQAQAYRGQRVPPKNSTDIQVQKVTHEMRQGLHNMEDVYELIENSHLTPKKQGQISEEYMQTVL
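HEK 293 cells stably expressing TSHR and a cAMP-gated CNG channel; parental CNG-only cells as counterscreen. Cells preloaded 60 min with membrane potential dye plus 100 uM RO 20-1724, then compound 30 min; fluorescence read at 590 nm.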
* hit, by the source's call; ? = inconclusive; . = no result shown; ! = a repeat was not active; [ ] = dose if it differs, or a comment. Unless noted, the call rests on the fitted dose curve; in most records, active means well fitted curve in the direction sought with a large enough effect; inconclusive means small, poorly fitted or top-dose-only effect, or another doubt; inactive means no such curve, though single readings can be large; an effect the other way counts as inactive or inconclusive. Potency means the concentration at half of the fitted maximal effect.

SMILES	Hsp90 Hop PPI	Tau fil binding	Pol III holo inh	HEK293 cAMP cs	TSHR agonist
Cc1ccc(-n2nnc3c(=O)n(Cc4cc(C)ccc4C)cnc32)cc1	-3.0%	32.2%	-1.2%	20µM*	?
C=CCc1cccc(CNc2nc3ccccc3n2CCN2CCOCC2)c1O	-16.1%	25.1µM*	-2.6%	0.2%	2.9%
Fc1ccc(Nc2ncnc3ccc(-c4ccoc4)cc23)cc1	-5.5%	-16.3%	11.9%	12.6µM*	?
Cc1ccc(S(=O)(=O)N2CCC(C(=O)N[C@@H](C)C(=O)Nc3ccc4c(c3)OCO4)CC2)cc1	-20.6%	10µM*	-5.0%	-4.4%	-6.1%
O=c1c2ccccc2nc(SCc2nc3ccccc3s2)n1Cc1ccco1	-0.5%	8.9%	5.4%	?	?
Cc1ccc(-n2ncc3c(=O)[nH]c(SCC(=O)N4CCCc5ccccc54)nc32)cc1	-2.2%	10.4%	6.6%	39.8µM*	?
O=c1c2ccccc2sc2nc(C3CCCCC3)n(Cc3ccco3)c(=O)c12	-7.0%	10µM*	-3.5%	?	?
Oc1ccc(N2CCN(c3ncnc4sc5c(c34)CCC5)CC2)cc1	-18.7%	-19.3%	-5.7%	1.9%	.
CC1(C)CC(=O)c2sc(N3CCCCC3)nc2C1	2.6%	-2.8%	1.6%	-3.8%	-0.1%
O=c1cc(-c2cccc(O)c2)oc2c(O)c(O)ccc12	-26.0%	?	?	-27.4%	-13.5%
CC(C)C(c1nnnn1C1CCCC1)N(C)C1CCCCC1 (stereo not drawn)	8.3%	15.9%	6.1%	20µM*	?
O=C(CSc1ccccn1)Nc1ccccc1F	2.4%	7.8%	-2.1%	14.9%	.
N#Cc1cccc(-c2cncnc2-n2ccnc2)c1	-6.9%	13.5%	-4.5%	8.4%	8.8%
OCCN1CCN(c2ncnc3nc[nH]c23)CC1	-4.6%	25.1µM*	0.8%	5.1%	.
O=C(NCCN1CCCCC1)c1ccc(I)cc1	-1.4%	-23.7%	0.8%	16.5%	7.9%
CCOc1ccc(OCc2ccc(C(=O)Nc3ccc(Cl)cn3)o2)cc1	7.4%	58.6%	-0.1%	?	?
COc1ccc(C(=O)N2CCC3(CC2)CN(c2ccncc2)C3)cc1	3.3%	10.7%	-0.9%	12.0%	3.0%
COC(=O)[C@@]1(Cc2ccccc2)[C@H]2c3cc(C(=O)N(C)C)n(Cc4ccc(S(C)(=O)=O)cc4)c3C[C@H]2CN1C(=O)c1ccccc1	-3.8%	1.6%	1.5%	15.8µM*	?
c1ccc2c(NC3CC3)nc(-c3ccoc3)nc2c1	-11.6%	?	-8.2%	18.2%	27.4%
O=S(=O)(Nc1ccc2c(c1)OCCO2)c1cccc2nsnc12	-6.3%	-18.3%	-3.1%	11.3%	19.8%[11.4 µM]
CS[C@@H](CC(=O)O)C(=O)O	-3.5%[11 µM]	5.8%[11.4 µM]	-7.6%[11.4 µM]	1.8%[11.4 µM]	-1.4%[11.4 µM]
C=CCn1c2ccccc2c2nnc(SCN3C(=O)c4ccccc4C3=O)nc21	-9.2%[11 µM]	?	-2.7%[11.4 µM]	24.7%[11.4 µM]	.
C[C@@H](C(=O)Nc1ccc2ccccc2c1)[C@@H]1C[C@@]1(C)[C@@H](NC(=O)c1cnccn1)c1ccccc1	-12.2%	43.0%	1.9%	?	?
COc1ccc(C(=O)N2CCC3(CCCN(c4ccncc4)C3)CC2)cc1	4.3%	9.1%	-3.9%	12.6µM*	?
CSc1nnc2c3cc(C)ccc3n(Cc3ccccc3)c2n1	5.2%	1.4%	-4.4%	15.8µM*	?
SMILES	Hsp90 Hop PPI	Tau fil binding	Pol III holo inh	HEK293 cAMP cs	TSHR agonist
O=C(CSc1nc2sc3c(c2c(=O)n1Cc1ccco1)CCC3)N1CCc2ccccc21	-5.3%	30.0%	2.1%	14.9%	20.0%
Cc1cc(Nc2ccc(O)cc2)ccc1N	?	2µM*	-7.3%	15.4%	-5.2%
COc1ccccc1N1CCN(C(c2cccs2)c2nnnn2C2CCCC2)CC1 (stereo not drawn)	-0.3%	-6.8%	-6.8%	12.6µM*	?
COC(=O)C1=C(C)NC(C)=C(C(=O)OCCN(C)Cc2ccccc2)[C@@H]1c1cccc([N+](=O)[O-])c1	-27.5%	31.6µM*	-2.9%	-7.5%	-36.9%
Cc1nc(SCC(=O)Nc2ccccc2)c2oc3ccccc3c2n1	-5.8%	2.1%	-5.9%	27.2%	15.8µM*
CCCOc1ccccc1Cn1c(=O)oc2ccc(C)cc21	?	7.5%	-3.1%	12.6µM*	?
Cc1ccc(C)n1-c1ccc(N2CCOCC2)cc1	?	25.1µM*	-5.5%	5.1%	-11.1%
COc1ccc(-c2noc(CCC(=O)NCCN(C)Cc3ccccc3)n2)cc1	-2.0%	-18.4%	-2.9%	?	?
CCc1nc2oc3cc(OC)ccc3c(=O)c2c(=O)n1Cc1ccco1	-9.2%	-9.9%	-7.3%	9.9%	14.6%
CC1CCc2cc(F)ccc2N1C(=O)c1ccc2c(c1)OCO2 (stereo not drawn)	-0.3%	-5.9%	-3.6%	25.3%	25.1µM*
COc1cccc(C(=O)Nc2ccc(C)cc2)c1	3.2%	-1.9%	-2.0%	10.0%	-45.2%
CCN(C(=O)c1ccnc(C(C)(C)C)c1)c1ccccc1	0.5%	0.4%	0.1%	20.8%	16.4%
CCC(c1nnnn1Cc1ccc2c(c1)OCO2)N1CCN(c2ccc(OC)cc2)CC1 (stereo not drawn)	-15.3%	-27.3%	4.1%	?	?
Cc1cccc(-n2cnc3c(c2=O)c2nc4ccccc4nc2n3Cc2ccco2)c1	-5.8%	12.6µM*	-4.1%	26.6%	3.6%
c1ccc(-c2cccc(-c3ccccn3)n2)nc1	3.16µM*	-3.2%	1.5%	-3.6%	-1.2%
Cc1ccc2nc(CSc3nnc(-c4ccco4)o3)cc(=O)n2c1	-3.7%	6.8%	20µM*	3.6%	4.4%
COc1cccc(-c2ccc3ncnc(N(C)C)c3c2)c1	-0.9%	-2.7%	-8.7%	25.1µM*	?
O=C(CSc1nc2ccccc2nc1SCC(=O)N1CCCCC1)N1CCCCC1	.	.	.	17.3%	25.1µM*
CN(C)Cc1ccccc1-c1cc(NC2CC2)ncn1	-4.7%	9.8%	3.4%	-4.3%	3.5%
Cc1cc(NC(=O)CCCC(=O)N(CC(=O)NC2CCCCC2)c2ccccc2)no1	-4.4%	5.0%	?	?	?
COc1cccc(NC(=O)c2ccccc2-c2nc(-c3ccc(F)cc3)no2)c1	-3.0%	57.5%	-7.6%	31.6µM*	?
CCSc1nc(-c2cccs2)nc2c1c(=O)n(C)c(=O)n2C	-2.7%	21.7%	-5.1%	-2.5%	0.4%
OC[C@H](CCc1c[nH]c2ccccc12)c1c[nH]c2ccccc12	-10.9%[11 µM]	-6.8%[11.4 µM]	1.4%[11.4 µM]	-11.5%[11.4 µM]	-10.7%[11.4 µM]
COC(=O)[C@@]1(Cc2ccccc2)[C@H]2c3cc(C(=O)N(C)C)n(Cc4ccsc4Br)c3C[C@H]2CN1C(=O)c1ccccc1	-11.7%	16.7%	9.7%	3.16µM*	?
Cc1nc(N2CCN(c3ccccc3)CC2)c2c3c(sc2n1)CCC3	-5.6%	33.9%	0.1%	-2.6%	15.8µM*
